Assay [1] has as its target Nuclear receptor subfamily 1 group I member 2 (Rattus norvegicus) (UniProt Q9R1A7). Briefly: qHTS assay for small molecule activators of the rat pregnane X receptor (rPXR) signaling pathway (AID 651751; call rule not given here). Conditions: rPXR reporter cells, luciferase (One-Glo), 24 h. In general terms: Quantitative high-throughput screening tests each substance at several concentrations.
In assay [2] the test system is astro. In words: Drug repurposing screens with cells derived from glioblastoma tumor samples (AID 1345199). Note: nearly all actives have a fitted effect of over 40% in size. Note: potency is the fitted concentration of half-maximal effect. To be noted: viability, ATP luminescence, 48 h; series mostly up to 45.9 µM. The procedure, abridged:
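Four patient lines of CD133+ GBM neurospheres were screened at several concentrations; hits were retested in those lines plus three slower-growing GBM lines, using 48-hour treatment and ATP-based viability.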

A short description of assay [3]: qHTS assay for small molecule activators of the human pregnane X receptor (PXR) signaling pathway (AID 720659; call rule not given here). Conditions: DPX-2 HepG2 CYP3A4-luciferase, 24 h; series mostly up to 92.3 µM.
A short description of assay [4]: qHTS assay to identify inhibitors of the type 1 interferon - major histocompatibility complex class I in skeletal muscle: Counter screen cell viability and HiBit confirmation (AID 1347412). Note: nearly all actives have a fitted effect of over 60% in size. Note: potency is the fitted concentration of half-maximal effect. Conditions: iHSKM muscle cells + IFN-b, HiBiT or CellTiter-Glo, 24 h. A digest of the protocol:
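Myoblasts (C25cl48, HLA-B HiBiT) seeded in medium without dexamethasone, IFN-b 4 ng/ml added except unstimulated columns; 1 hr later compounds pinned (12-pt 1:3, top 46 uM final). Incubated 24 hrs, lysed 10 min, luminescence measured.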

Several values for one entry are separate records, joined by “and”; a condition that tells them apart may be missing. Equal values may be shown once. A number with no mark means an inactive call. Records with an inconclusive call do not appear. Entries that show only a call come without a potency. Activity calls are given as the source filed them. Unless noted, calls come from the whole dose curve; as a rule, active = well fitted curve in the direction sought with a large enough effect; inconclusive = small, poorly fitted or top-dose-only effect, or another doubt; inactive = no such curve, though single readings can be large; an effect the other way counts as inactive or inconclusive.

Chain of Nuclear receptor subfamily 1 group I member 2 (Rattus norvegicus) (Q9R1A7 whole entry, looked up): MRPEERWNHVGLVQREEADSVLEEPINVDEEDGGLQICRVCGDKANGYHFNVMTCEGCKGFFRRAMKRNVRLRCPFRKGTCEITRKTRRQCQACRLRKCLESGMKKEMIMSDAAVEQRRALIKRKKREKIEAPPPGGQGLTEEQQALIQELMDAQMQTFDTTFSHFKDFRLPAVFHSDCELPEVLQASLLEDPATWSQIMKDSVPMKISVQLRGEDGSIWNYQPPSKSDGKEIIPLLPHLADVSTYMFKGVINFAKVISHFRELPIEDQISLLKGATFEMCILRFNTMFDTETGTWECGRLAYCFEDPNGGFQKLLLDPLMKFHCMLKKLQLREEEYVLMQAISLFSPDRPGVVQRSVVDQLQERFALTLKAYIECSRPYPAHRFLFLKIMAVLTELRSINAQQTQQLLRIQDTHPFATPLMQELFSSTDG

For the compound `CN=C(NC#N)NCCSCc1nc[nH]c1C`, the max response in assay [1] was 5.73%.

Consider `O=C(CCCN1CCC(O)(c2cccc(C(F)(F)F)c2)CC1)c1ccc(F)cc1`, for which the Potency result in assay [2] was “inactive”.

Turning to `CN(C)C/C=C(/c1ccc(Br)cc1)c1cccnc1`, the Potency result in assay [2] was “inactive”.

`NC(=Nc1ccccc1)Nc1ccccc1`: the Potency result in assay [2] is “inactive”. For the same compound, the max response in assay [1] was -0.275% and 5.17%.

As for `CC(=O)[C@@]1(O)CC[C@H]2[C@@H]3CCC4=CC(=O)CC[C@]4(C)[C@H]3CC[C@@]21C`, in assay [2], the Potency entry was “inactive”.

In the case of `CCN(CC)CC(=O)Nc1c(C)cccc1C`, in assay [2], the Potency entry was “inactive”.

`O=c1[nH]c(=O)n([C@H]2C[C@H](O)[C@@H](CO)O2)cc1Br`: the Potency entry in assay [2] was “inactive”. Moreover, the call in assay [3] was inactive.

Regarding `CCO/C([O-])=N/c1c[n+](N2CCOCC2)no1`, the Potency result in assay [2] was “inactive”.

Regarding `CCCCNC(=O)NS(=O)(=O)c1ccc(C)cc1`, the Potency result in assay [2] is “inactive”. For the same compound, the max response in assay [1] is -1.54% and 0.831%. The compound was classed as inactive in assay [3].

On to `NC(N)=NC(=O)Cc1c(Cl)cccc1Cl`, for which the Potency entry in assay [2] is “inactive”.

Take `CC1=NS(=O)(=O)c2cc(Cl)ccc2N1`: the Potency entry in assay [2] was “inactive”.

In the case of `NC(Cc1ccc(Cl)cc1)C(=O)O` (stereo not given), the Potency result in assay [2] was “inactive”.

As for `C[C@]12C=CC(=O)C=C1CC[C@H]1[C@@H]3C[C@@H](O)[C@](O)(C(=O)CO)[C@@]3(C)C[C@H](O)[C@@]12F`, the Potency entry in assay [2] is “inactive”. In assay [4] (Viability, at 45.9 µM (top of the series)), the activity change, negative = inhibition is 8.47%. Further, the max response in assay [1] was 3.64%.

On to `Nc1nc(N)c2nc(-c3ccccc3)c(N)nc2n1`, for which the max response in assay [1] was 0.808% and 7.32%.

In the case of `C[n+]1cc2c3c(ccc2c2ccc4cc5c(cc4c21)OCO5)OCO3`, the Potency in assay [4] (HiBiT) was 1110 nM (active); in assay [4] (Viability), 2220 nM (active).

Consider `O=C(O)CN(CCN(CC(=O)O)CC(=O)O)CCN(CC(=O)O)CC(=O)O`, for which the Potency result in assay [2] is “inactive”.

As to `CC(=O)Nc1nnc(S(N)(=O)=O)s1`, in assay [1], the max response is 0.356%. Further, the compound was classed as inactive in assay [3].

Regarding `C[C@H](CS)C(=O)N1CCC[C@H]1C(=O)O`, in assay [2], the Potency result is “inactive”.

Turning to `COc1ccc(CN(CCN(C)C)c2ccccn2)cc1`, the Potency entry in assay [2] was “inactive”. For the same compound, in assay [1], the max response was 7.02%.

For the compound `CNC1(C)C2CCC(C2)C1(C)C` (stereo not given), the Potency result in assay [2] was “inactive”.

For `COc1cc(Cc2cnc(N)nc2N)cc(OC)c1OC`, the compound was called inactive in assay [3].

On to `CCCCCCCC/C=C\CCCCCCCC(=O)NCc1ccc(O)c(OC)c1`, for which, in assay [2], the Potency entry was “inactive”.

As to `NC(=O)N1c2ccccc2C=Cc2ccccc21`, in assay [1], the max response was 5.91% and 3.5%.

Regarding `Cc1ccc(S(=O)(=O)NC(=O)NN2CCCCCC2)cc1`, the Potency entry in assay [2] is “inactive”. The max response in assay [1] is 0.57%.

On to `CC(=O)[C@]1(O)Cc2c(O)c3c(c(O)c2[C@@H](O[C@H]2C[C@H](N)[C@H](O)[C@H](C)O2)C1)C(=O)c1ccccc1C3=O`, for which the Potency in assay [2] is 398 nM (active); in assay [4] (HiBiT) it was 883 nM (active).

As to `CC(C)(Oc1ccc(CCNC(=O)c2ccc(Cl)cc2)cc1)C(=O)O`, the Potency entry in assay [2] is “inactive”. Besides, the max response in assay [1] was -5.47%.

As for `Nc1ncn([C@@H]2O[C@H](CO)[C@@H](O)[C@H]2O)c(=O)n1`, in assay [4] (HiBiT), the Potency was 14000 nM (active). Besides, the compound was classed as inactive in assay [3].

Consider `O=C(O)CN(CCOCCOCCN(CC(=O)O)CC(=O)O)CC(=O)O`, for which the Potency result in assay [2] is “inactive”.

For the compound `CCCCNc1c(C(=O)OCC)c(C)nc2c1cnn2CC`, the Potency result in assay [2] is “inactive”.

On to `O=C(O)CCCCCCCC(=O)O`, for which the Potency result in assay [2] is “inactive”. Besides, the max response in assay [1] is -2.29%. For the same compound, in assay [3], the call was inactive.

The values are drawn from PubChem BioAssay (NCATS).
